aSyn 5UTR act: Activators via SNCA 5'UTR binding, MLPCN | activity score, % (tested at 7.5 µM), hits read low | 7.1% of 300,000 active | alpha-synuclein 5'UTR reporter, activators screen; in the data active = activity score below about -60%
Numbers without * were called inactive. These entries were drawn from the full list.

SMILES | aSyn 5UTR act
CCCCCc1ccc(-c2ccc(/C=C/C(=O)O)cc2)nc1 | 79.2
CCCCCCCCCCOC(=O)Cn1c(COc2ccc(Cl)cc2)[n+](C)c2ccccc21 | 82.6
O=C(Nc1ccc(NC(=O)c2ccccc2Br)cc1)c1ccccc1 | -84.5*
COc1ccc(N/N=C(/C)c2cnnc(-c3ccccc3)n2)cc1 | -70.2*
Cc1ccc2c(C(=O)CSc3ccccc3)c(C)[nH]c2c1 | -109.0*
CCCOc1ccc(/C=C/C(=O)N2CCOCC2)cc1 | -68.2*
Cc1ccc(OCc2cn3cccnc3n2)cc1 | -61.6*
O=C1/C(=C\c2ccco2)NC(=S)N1c1ccccc1 | -83.6*
Cc1cc(NC(=O)/C=C/c2ccccc2Cl)n(-c2nc3ccccc3[nH]2)n1 | -110.7*
Oc1ccc(C2=NNC(=NCc3ccc4c(c3)OCO4)SC2)c(O)c1 | -87.3*
Cc1nc2cc(NC(=O)c3ccc([N+](=O)[O-])s3)ccc2s1 | 76.5
O=C(Cc1ccc(Cl)cc1)c1ccc(O)cc1 | -151.4*
Cc1ccc(C(=O)Nc2nc(C)c(C(=O)N(C)C)s2)o1 | -76.8*
COc1ccc(OCc2cc(C(=O)N3CCCCCCC3)no2)c(Cl)c1 | -68.9*
CC(=O)c1ccc(Nc2ccc(-c3ccccc3C)nn2)cc1 | -147.7*
Cc1ccc(C(=O)NCCc2csc(C)n2)cc1 | -80.7*
N#CC1=C(SCC(=O)c2ccc(Cl)cc2)NC2=C(C(=O)CCC2)C1c1ccco1 (centres undefined) | -173.1*
O=C(/C(C=Nc1ccc(Br)cc1)=C(/O)c1ccco1)C(F)(F)F | -175.1*
CCCCNc1c(-c2cccc(-c3cc(C(C)=O)cs3)c2)nc2ccc(C)cn12 | -71.1*
CCn1c(C)cc(C=C2C(=O)c3ccccc3C2=O)c1C | -92.3*
C=CCc1cccc(/C=C/c2cc(=O)c3ccccc3[nH]2)c1O | -70.8*
Cc1ccc(/C=c2/sc3n(c2=O)CCCN=3)o1 | -143.4*
Cc1cccn2c(=O)c3cc(C(=O)NC4CCCC4)n(C)c3nc12 | -93.5*
Cc1cc(C)nc(Nc2nc3ccccc3[nH]2)n1 | -109.1*
Cc1ccccc1NC(=O)Nc1ccc(C(F)(F)F)cc1 | -100.3*
SMILES | aSyn 5UTR act
COc1c2c(cc3oc(=O)c4c5ccc(O)cc5oc4c13)OC(C)(C)CC2 | -198.8*
Nn1c(SCc2cccc(F)c2)nnc1-c1cccnc1 | -70.8*
CCc1ccc(Nc2ncc3c(n2)CC(C)(C)CC3=O)cc1 | -141.4*
O=C(Cc1cccs1)Nc1nc(-c2ccccc2)cs1 | -81.2*
Cc1c(C(=O)NNC(=S)Nc2cccc(Cl)c2)nnn1-c1ccccc1 | -68.8*
CCOC(=O)c1sc(NC(=O)c2cccs2)cc1C | -88.5*
Cc1nc2ccccn2c1C(=O)N=Nc1c(O)[nH]c2ccccc12 | -103.2*
CSc1ccc(/C=N/NC(=O)c2ccc(O)cc2)cc1 | -116.9*
CC(=O)Nc1sc(N/N=C\c2ccccc2)nc1-c1cccs1 | -113.9*
C/C(=N\Nc1ccc([N+](=O)[O-])cc1)c1cccc(N)c1 | -198.6*
Cc1ccc(C(=O)Nc2ncc3c(Cl)cccc3n2)cc1 | 64.5
O=C(Nc1nc2ccccc2[nH]1)c1cccc(F)c1 | -61.6*
O=C(NNc1nc(-c2ccccc2)cs1)c1ccc(F)cc1 | 76.2
COc1cc(/C=C(/C#N)C(=O)Nc2ccccc2)c(Br)cc1OCc1ccc(C(=O)O)cc1 | -66.8*
COc1cccc(OCc2cc(C(=O)N3CCN(c4ccccc4OC)CC3)no2)c1 | -139.3*
Cc1ccc(C(=O)Nc2nnn(C)n2)cc1 | -76.3*
COC(=O)c1nn(-c2ccc(-c3ccccc3)cc2)cc1O | 67.0
COc1ccc2nc(Nc3ccc4c(c3)OCO4)sc2c1 | -159.8*
COc1ccccc1C(=O)N(C)c1nnc(-c2ccccc2)s1 | -117.3*
CCOC(=O)c1ccc(N=NN(C)C)cc1 | -155.6*
CCOC(=O)c1sc(-c2ccccn2)nc1C | -125.5*
Cc1nc2ccc(NC(=O)c3ccc4ccccc4n3)cc2s1 | -71.1*
CCn1cc(Br)c(C(=O)Nc2sc3c(c2C(N)=O)CCCC3)n1 | -102.2*
COc1ccc(OCc2cc(C(=O)N(C)C(C)c3ccon3)no2)c(Cl)c1 (centres undefined) | -114.8*
O=C(Nc1nc2ccccc2[nH]1)c1ccc(Cl)cc1 | 65.9
SMILES | aSyn 5UTR act
COc1ccc2[nH]c(=O)c(CNc3ccccc3)cc2c1 | -167.3*
O=c1nc(/C=C/c2cc([N+](=O)[O-])ccc2Cl)cc(C(F)(F)F)[nH]1 | -67.1*
N/C(=N\OC(=O)CCCc1ccccc1)c1ccccn1 | -68.6*
c1csc(-c2cn3ccc4ccccc4c3n2)c1 | -208.7*
CCOC(=O)CSc1nc(-c2ccncc2)ccc1C#N | -138.4*
CCOC(=O)c1cnc2c(C(=O)OCC)cnn2c1N | -63.4*
Cc1cccc(C)c1NC(=O)COC(=O)c1cccc2c1C(=O)c1ccccc1C2=O | 67.9
COc1cc(/C=C2/C(=O)N(C)C(=S)N2C)ccc1OCc1cccc(F)c1 | -155.7*
CCOC(=O)Cc1cc(-c2ccc(F)cc2)nc2ccc3ccccc3c12 | -63.2*
FC(F)(F)c1ccc(Nc2nnnc3ccccc23)cc1 | -139.6*
Cc1ccc(C(=O)O/N=C(\N)c2ccc(Br)cc2)cc1 | -215.0*
Cc1nn(-c2ccccc2)c(Cl)c1/C=N/NC(=O)c1ccc(NS(=O)(=O)c2cccs2)cc1 | -109.5*
CC(=O)Nc1ccc(C2CC(c3ccc(Cl)cc3)=NN2c2ccccc2)cc1 (centres undefined) | -79.4*
O=C(Cn1nc(-c2ccccc2)c2ccccc2c1=O)Nc1ccccn1 | -66.3*
O=C(N/N=C\c1ccco1)Nc1cccc(Cl)c1 | -131.3*
N#CC(C#N)=Cc1ccc(NC(=O)c2ccc(Br)cc2)cc1 | -152.6*
Cc1cc(C(=O)O/N=C(\N)c2ccncc2)ccc1[N+](=O)[O-] | -124.1*
c1ccn(-c2ccc(N3CCOCC3)cc2)c1 | -124.8*
COCCn1c(COc2ccc(OC)cc2)nc2ccccc21 | -82.1*
COC(=O)c1ccccc1NC(=O)c1ccc(-c2ccc(Br)cc2)o1 | -106.4*
COc1ccc2c(c1)C(=O)CC(c1ccc3c(c1)OCCO3)O2 (centres undefined) | -271.9*
Nc1cc(Cl)nc(N/N=C/c2c(O)ccc3ccccc23)n1 | -161.8*
COc1ccc(NC(=O)CSc2nnc(-c3cccc(O)c3)o2)cc1 | -109.8*
NC(=O)c1oc2ccccc2c1NC(=O)C1COc2ccccc2O1 (centres undefined) | -85.7*
Nc1c(C(=O)N2CCOCC2)sc2nc3c(cc12)CCCC3 | 75.7
SMILES | aSyn 5UTR act
O=C(NCCO)c1ccc2c3n(nc2c1)-c1ccc(Cl)cc1CO3 | -158.5*
Cc1nc(Nc2ccc3c(c2)OCCO3)c2c(C)c(C)sc2n1 | -71.7*
Clc1cccc(CSc2ccc(-c3ccco3)nn2)c1 | -83.5*
O=C(Nc1nccs1)c1cncc(Br)c1 | -145.4*
CN(C)CCCN(C(=O)c1ccc2c(c1)OCCO2)c1nc2ccc(Cl)cc2s1 | -133.5*
COC(=O)Cc1ccc(NC(=S)Nc2ccccn2)cc1 | -62.7*
Cc1ccc(Cc2cnc(NC(=O)c3cccs3)s2)cc1 | -91.2*
CSc1ccc(/C=N/n2c(C)cc(C)cc2=O)cc1 | -126.6*
Cc1ccc(NC(=O)c2ccc(CSc3nnc(-c4ccncc4)n3C)cc2)cc1 | -108.2*
O=C(NNC(=O)c1ccccc1OCc1ccccc1)c1ccccc1F | -85.1*
N#C/C(=C/c1ccc(N2CCOCC2)o1)C(=O)Nc1ccccc1 | -152.5*
COc1ccc2cnn(-c3ccc(C)cc3)c(=O)c2c1OC | -115.2*

High-throughput results as filed in PubChem.
